TLR4-MyD88 BLA: inhibitors of human TLR4-MyD88 binding; HeLa CL3-4 TLR4/MyD88 BLA complementation, FRET ratio; inhibition, % at 8.4 µM; hit rate 0.18% among 200,000; AID 861; in the data active = inhibition above about 25%
Rtt109 HAT inh: blocks Candida albicans Rtt109/Vps75 acetyltransferase activity. inhibition, % at 34.9 µM. hit rate 0.16% among 330,000. purified Rtt109/Vps75, ThioGlo CoA-SH fluorescence, 4 h. Q5AAJ8;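 active = inhibition of at least 50% in every replicate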
NOD2-RIPK2 inh: blocks binding of human NOD2 to RIPK2. O43353. CHO BLA complementation NOD2-RIPK2, CCF4 ratio. inhibition, % at 4.98 µM. hit rate 0.38% among 360,000. AID 624267; in the data active = inhibition above about 21%
TLR9-MyD88 inh: inhibitors of human TLR9-MyD88 binding. Q9NR96+Q99836. CHO BLA complementation TLR9-MyD88, CCF4 FRET ratio. inhibition, % at 4.98 µM. hit rate 0.21% among 340,000. AID 504734;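 active = inhibition above the mean over all tested compounds plus 3 SD, cut at about 21% in these data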
LANA-H2B inh: blocks KSHV LANA binding to histone H2A/H2B | hit rate 0.6% among 320,000 | Q9QR71 | AID 2629 | cell-free LANA-H2A/H2B peptide, fluorescence polarization | inhibition, % (concentration not given with the values); in the data active = inhibition mostly above about 10%, no sharp cut-off; inactive = mostly below about 6.7%
HTR2A ag: agonists of mouse serotonin 5-HT2A receptor (HTR2A); P35363; CHO-K1 mHTR2A beta-arrestin complementation, luminescence; percent of 30 µM serotonin response; activation, % at 7.6 µM; hit rate 0.66% among 360,000;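 active = activation above a run cutoff, the mean activation of all tested compounds plus 3 SD, cut at about 14% in these data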
TLR9-MyD88 conf: TLR9-MyD88 interaction inhibition, confirmation; shares compounds with TLR9-MyD88 inh; CHO TLR9/MyD88 BLA complementation, CCF4 FRET ratio; inhibition, % at 4.98 µM; hit rate 51% among 680; AID 540250;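 active = mean inhibition across three repeats above about 21% taken from the earlier screen, limit read from the data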;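 also: blue over green emission ratio reports constitutive TLR9 MyD88 association via BLA complementation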
BLA counter-1: non-selective beta-lactamase inhibitors in TLR9-MyD88 counter-screen | shares compounds with TLR9-MyD88 inh | CHO-BLA cells, CCF4 FRET ratio, BLA reporter | inhibition, % at 4.98 µM | hit rate 7% among 680 | AID 540251;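 active = mean inhibition above a 50% cutoff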;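 also: counterscreen of TLR9-MyD88 hits on CMV-driven BLA in CHO-K1 cells; higher means less blue over green ratio so more BLA blockade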
TLR9 CHO cytotox: CHO cell toxicity counter-screen for TLR9-MyD88 inhibitors | TLR9-MyD88 CHO cells cytotoxicity, luminescence | hit rate 39% among 680 | shares compounds with TLR9-MyD88 inh | inhibition, % at 4.98 µM; in the data active = inhibition above about 11%
NOD2-RIPK2 conf: confirmation of human NOD2-RIPK2 interaction inhibitors; shares compounds with NOD2-RIPK2 inh; CHO cells, NOD2-RIPK2 BLA complementation, CCF4 FRET; inhibition, % at 4.98 µM; hit rate 70% among 1,200;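 active = mean inhibition across replicates above a set limit taken from the earlier primary screen, cut at about 21% in these data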
BLA counter-2: counter-screen for NOD2-RIPK2 interaction inhibitors: BLA reporter | CHO BLA reporter, CCF4 FRET ratio, counterscreen | hit rate 57% among 1,200 | AID 624371 | shares compounds with NOD2-RIPK2 inh | inhibition, % at 4.98 µM;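 active = mean inhibition above the low-control mean inhibition plus three low-control SD, cut at about 11% in these data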
Of the large screens only hits and unclear results are named; the others gave an inactive call (follow-up assays come after a bar, where shown). This is a sample that favours compounds with a hit; in the whole collection about 1.8% have one here.

NC(=O)/C(=N\OC(=O)c1ccco1)c1nc(-c2ccc(Br)cc2)cs1	NOD2-RIPK2 inh 21, TLR9-MyD88 inh 36 (no result: LANA-H2B inh) | TLR9-MyD88 conf inactive | BLA counter-1 inactive | TLR9 CHO cytotox inactive | NOD2-RIPK2 conf 43 | BLA counter-2 22
Nc1ncnc2c1ncn2[C@@H]1O[C@H](C(=O)N2CCN(c3ccc(Cl)cn3)CC2)[C@@H](O)[C@H]1O	none (no result: TLR4-MyD88 BLA, Rtt109 HAT inh, TLR9-MyD88 inh, LANA-H2B inh)
CCN1C/C(=C/c2sccc2C)c2nc3ccccc3c(C(=O)O)c2C1	none (no result: TLR4-MyD88 BLA)
CC(C)(C)c1cc(C2=CSC3=NCCN23)cc(C(C)(C)C)c1O	NOD2-RIPK2 inh 24, TLR9-MyD88 inh 21 (no result: TLR4-MyD88 BLA) | TLR9-MyD88 conf inactive | BLA counter-1 inactive | TLR9 CHO cytotox inactive | NOD2-RIPK2 conf 33 | BLA counter-2 17
Nc1ccc2c3c(cccc13)-c1ccccc1-2	NOD2-RIPK2 inh 67, TLR9-MyD88 inh 62 (no result: TLR4-MyD88 BLA, LANA-H2B inh) | TLR9-MyD88 conf 58 | BLA counter-1 54 | TLR9 CHO cytotox inactive | NOD2-RIPK2 conf 74 | BLA counter-2 81
CCCC(=O)OCCNc1cc(Sc2nccn2C)c2nonc2c1[N+](=O)[O-]	NOD2-RIPK2 inh 71, TLR9-MyD88 inh 53 | TLR9-MyD88 conf 71 | BLA counter-1 inactive | TLR9 CHO cytotox 97 | NOD2-RIPK2 conf 92 | BLA counter-2 47
Oc1ccc2nnc3c(Br)cnn3c2c1	NOD2-RIPK2 inh 44, TLR9-MyD88 inh 32, LANA-H2B inh 19 (no result: TLR4-MyD88 BLA) | TLR9-MyD88 conf 27 | BLA counter-1 inactive | TLR9 CHO cytotox inactive | NOD2-RIPK2 conf 60 | BLA counter-2 58
CCc1cc2c(-c3ccccc3)cc(=O)oc2cc1OC(C)C(C)=O (stereo unspecified)	none (no result: TLR4-MyD88 BLA)
CCN(CC)S(=O)(=O)c1cccc(NC(=O)CCNC(=O)c2ccc([N+](=O)[O-])cc2)c1	none (no result: TLR4-MyD88 BLA)
CC1(C(=O)NCC2CCCCC2)CCN1C(=O)Cc1ccc(-c2ccccc2)cc1 (stereo unspecified)	none (no result: TLR4-MyD88 BLA, Rtt109 HAT inh, TLR9-MyD88 inh, LANA-H2B inh)
COc1ccc(C(=O)Oc2ccc(C)cc2)cc1S(=O)(=O)N1CCOCC1	none (no result: TLR4-MyD88 BLA, Rtt109 HAT inh, LANA-H2B inh)
CS(=O)(=O)c1sc(C#N)c2c1C(=O)CC(c1ccccc1)C2 (stereo unspecified)	NOD2-RIPK2 inh 99, TLR9-MyD88 inh 58 (no result: TLR4-MyD88 BLA) | TLR9-MyD88 conf 53 | BLA counter-1 inactive | TLR9 CHO cytotox 100 | NOD2-RIPK2 conf 94 | BLA counter-2 36
CCOC(=O)[C@@H]1[C@H]2COc3ccccc3[C@H]2N2C(=O)N(c3ccc(C(F)(F)F)cc3)C(=O)[C@]12C	none (no result: TLR4-MyD88 BLA)
CC(C)(C)OC(=O)NCC(=O)Oc1cc2oc(=O)cc(-c3ccccc3)c2cc1Cl	NOD2-RIPK2 inh 36, TLR9-MyD88 inh 47 | TLR9-MyD88 conf inactive | BLA counter-1 inactive | TLR9 CHO cytotox inactive | NOD2-RIPK2 conf 43 | BLA counter-2 48
Cc1[nH]c(=O)[nH]c(=O)c1S(=O)(=O)N1CCCC(C(=O)N2CCN(c3ccccc3Cl)CC2)C1 (stereo unspecified)	none
O=C(c1nc2n(n1)C(c1ccc(Cl)cc1)C=C(c1ccccc1)N2)N1CCOCC1 (stereo unspecified)	NOD2-RIPK2 inh 48, TLR9-MyD88 inh 42 | TLR9-MyD88 conf inactive | BLA counter-1 inactive | TLR9 CHO cytotox inactive | NOD2-RIPK2 conf 27 | BLA counter-2 21
Cc1c(Cl)c(=O)n2c(=O)c(Cl)c(C)n12	NOD2-RIPK2 inh 24, TLR9-MyD88 inh 26 (no result: Rtt109 HAT inh) | TLR9-MyD88 conf inactive | BLA counter-1 inactive | TLR9 CHO cytotox inactive | NOD2-RIPK2 conf 37 | BLA counter-2 40
